The record followed here is ChEMBL document CHEMBL1857833, “Screening and optimization of specific chemical series against human African Trypanosomiasis (HAT)”.

Values joined by “and” are separate entries in the source; they are usually repeats but may differ in a detail not shown here. Identical values can stand only once. The campaign covered roughly 4,400 compounds. About 390 (8.9%) showed an effect of 50% or more. The sample as a whole holds a higher share of strong results than the screen did.

This test relates to Trypanosoma brucei. Put plainly: DNDI: Inhibition of Human African Trypanosomiasis, SBRI 427, in vitro at 2 ug.mL-1. Format: functional.
What is called % inhibition is the relative decrease from the control value, in per cent. Consider `CC1CCCN1/C(=N\O)c1cccnc1OCc1ccccc1F` (configuration not stated), for which the “% inhibition” value came to -5%.

With `CCOc1ccccc1CN/C(=N\O)c1cccnc1Oc1cc(Cl)ccc1Cl`, the “% inhibition” value is 100%. As to `FC(F)(F)c1ccc(CNCc2coc(-c3cccs3)n2)cc1`, the “% inhibition” value worked out at -6%. For `Clc1ccc(-c2nc(Cn3cnc(-c4ccccc4)c3)co2)c(Cl)c1`, the “% inhibition” value is reported as 7%. On to `CC1CC(N/C(=N\O)c2cccnc2Oc2ccc(-n3cncn3)cc2)CC(C)(C)C1` (configuration not stated), for which the “% inhibition” value is reported as 41%. On to `CCC(NCc1coc(-c2ccc(Cl)cc2Cl)n1)c1ccccc1` (configuration not stated), for which the “% inhibition” value was 5% and 14%. Regarding `FC(F)(F)c1ccc(-c2nc(Cn3ccnc3-c3ccccc3)co2)cc1`, the “% inhibition” value is -8%.

As to `CCOc1ccccc1CNCc1coc(-c2cccs2)n1`, the “% inhibition” value is -4%. For the compound `COc1ccc(N(C)Cc2coc(-c3ccc(F)cc3)n2)cc1`, the “% inhibition” value came out at -2%.

As to `Cc1ccc(Oc2nc(C)ccc2/C(=N/O)NC2CCCC2)c(C)c1`, the “% inhibition” value is reported as 25%.

Regarding `Cc1cc(C)cc(Oc2ccc(/C(=N/O)NC3CCC3)cn2)c1`, the “% inhibition” value came out at 99%. As for `CCOc1ccc(Oc2cc(/C(=N/O)N3Cc4ccccc4C3)ccn2)cc1`, the “% inhibition” value turned out to be 3%. Regarding `CCC(CC)N/C(=N\O)c1cccnc1Oc1ccc(F)cc1`, the “% inhibition” value is 96%. Take `CCc1nccn1Cc1coc(-c2cccc(OC)c2)n1`: the “% inhibition” value came out at -9%. Turning to `COc1ccc(CN/C(=N\O)c2cccnc2Oc2ccccc2OC)cc1`, the “% inhibition” value is 13%. In the case of `COc1cc(-c2nc(CN3CCC4CCCCC4C3)co2)cc(OC)c1OC` (configuration not stated), the “% inhibition” value came out at -10%. As to `O/N=C(\NCc1cccs1)c1ccc(Oc2cccc3c2CCCC3)nc1`, the “% inhibition” value is 4%. For the compound `COCCN/C(=N\O)c1ccnc(Oc2cc(Cl)ccc2Cl)c1`, the “% inhibition” value amounted to 27%. Turning to `CN(Cc1cccnc1)Cc1coc(-c2ccc(Cl)cc2Cl)n1`, the “% inhibition” value is 36%. Consider `CCOc1ccccc1-c1nc(CN2CCC3(CC2)OCCO3)co1`, for which the “% inhibition” value is 1%. As for `CCOc1ccc(-c2nc(CNCc3ccc(C(F)(F)F)cc3)co2)cc1`, the figure is -13%; as for `FC(F)(F)Oc1ccc(-c2nc(CNCc3ccccc3OC(F)(F)F)co2)cc1`, -17%. For `Cc1cccc(Oc2ccc(/C(=N/O)NC3CC(C)CC(C)(C)C3)cn2)c1` (configuration not stated), the “% inhibition” value amounted to 47%. Consider `Cc1cccc(-c2nc(CNCc3ccncc3)co2)c1`, for which the “% inhibition” value is recorded as -16%. For `CCc1ccc(Oc2ccc(/C(=N/O)NC(CC)CC)cn2)cc1`, the “% inhibition” value is listed as 7%.

Regarding `Cc1cccc(Oc2ncccc2/C(=N/O)N2CCC=N2)c1C`, the “% inhibition” value came out at 2%. Regarding `CC(CCc1ccccc1)NCc1coc(-c2ccccc2Cl)n1` (configuration not stated), the “% inhibition” value is on record as 8%. Consider `CN(CCc1ccccc1)Cc1coc(-c2ccccc2Cl)n1`, for which the “% inhibition” value stood at 17%. As for `Cc1cc(C)n(/C(=N\O)c2ccnc(Oc3cc(Cl)ccc3Cl)c2)n1`, the figure is 16%; as for `O/N=C(\NCc1ccccc1)c1cccnc1OCc1ccccc1F`, 37%; as for `C=CCN(Cc1coc(-c2cccc(OC)c2)n1)c1ccccc1`, 35%. With `COc1ccccc1Oc1ncccc1/C(=N/O)N1CCOCC1`, the “% inhibition” value was 16%. For `CC(C)CN/C(=N\O)c1ccc(Oc2ccc3ccccc3c2)nc1`, the “% inhibition” value was 2%. Regarding `c1csc(-c2nc(CN3CCCCCCC3)co2)c1`, the “% inhibition” value is listed as 3%.

Turning to `Cc1ccc(/C(=N/O)N2CCCCCC2)c(Oc2cccc(C(C)C)c2)n1`, the “% inhibition” value came to 14%. As for `Clc1ccccc1-c1nc(CNC(c2ccccc2)c2ccccc2)co1`, the “% inhibition” value was 6%. On to `Clc1ccccc1-c1nc(CN2CCCCCCC2)co1`, for which the “% inhibition” value is given as 14%. Take `Cc1ccc(Oc2cc(/C(=N/O)N3CCCCC3)ccn2)c2c1CCC2`: the “% inhibition” value is on record as 19%. Take `CCC(CC)N/C(=N\O)c1ccc(C)nc1Oc1cccc(F)c1`: the “% inhibition” value came to 88%.

For `Cc1ccc(-c2nc(CNC(C)C(C)C)co2)cc1` (configuration not stated), the “% inhibition” value is 41% and 29%. With `Cc1ccc2cccc(Oc3ccc(/C(=N/O)NC4CCCCC4)cn3)c2n1`, the “% inhibition” value came to 99%.

For the compound `CCOc1ccccc1Oc1ncccc1/C(=N/O)N1CCC=N1`, the “% inhibition” value was 13%. With `Cc1cccc(-c2nc(CNC(C)c3cccc4ccccc34)co2)c1` (configuration not stated), the “% inhibition” value was 14%. On to `Cc1cc(N)nn1Cc1coc(-c2cccc3ccccc23)n1`, for which the “% inhibition” value stood at 25%. As for `CSc1ccc(Oc2nc(C)ccc2/C(=N/O)NCc2ccccc2C)cc1`, the figure is 7%.

`Cc1ccc(Oc2nc(C)ccc2/C(=N/O)NCc2ccccc2C)c(C)c1`: the “% inhibition” value turned out to be 43%. Consider `CCCC(CCC)NCc1coc(-c2ccccc2Br)n1`, for which the “% inhibition” value came to -3%. `COc1ccc(Oc2ncccc2/C(=N/O)NCc2ccccc2OC)cc1`: the “% inhibition” value came out at 94%. On to `CCOc1ccccc1CN/C(=N\O)c1ccc(Oc2ccc(C)cc2OC)nc1`, for which the “% inhibition” value is listed as 25%.

Turning to `COc1ccc(Oc2ncccc2/C(=N/O)NCC(C)(C)C)cc1`, the “% inhibition” value is reported as 98%.

On to `N/C(=N\O)c1cccnc1OCc1cccc(F)c1`, for which the “% inhibition” value is reported as -4%.

In the case of `Cc1ccc(-c2nc(CNC(C)(C)CC(C)(C)C)co2)cc1`, the “% inhibition” value was found to be 19%. Turning to `c1csc(-c2nc(CNC3CCc4ccccc43)co2)c1` (configuration not stated), the “% inhibition” value is -11%. The same measure for `CN(C)CCN(C)Cc1coc(-c2ccc(O)cc2)n1`: 7%; for `CC(NCc1coc(-c2cccc3ccccc23)n1)C1CCCCC1` (configuration not stated): 87% and 90%. With `O/N=C(\NCC1CCCCC1)c1cccnc1Oc1ccc(Cl)cc1`, the “% inhibition” value is 98%. In the case of `Cc1ccc(Oc2ccc(/C(=N/O)NC3CC3)cn2)c(C)c1`, the “% inhibition” value is reported as 26%. As for `Cc1cc(C)cc(CN/C(=N\O)c2ccc(Oc3cc(Cl)ccc3Cl)nc2)c1`, the “% inhibition” value is on record as -11%. As to `CC1CCCCN1Cc1coc(-c2cccc3ccccc23)n1` (configuration not stated), the “% inhibition” value is given as 3%. Regarding `Cc1cc(C)cc(Oc2ccc(/C(=N/O)NCC(C)(C)C)cn2)c1`, the “% inhibition” value is reported as 98%. The same measure for `CCC(C)(C)N/C(=N\O)c1ccc(Oc2ccc(F)cc2)nc1`: 27%. Take `Cc1ccc(Oc2nc(C)ccc2/C(=N/O)NCCN2CCCCC2)c(C)c1`: the “% inhibition” value is listed as 0%. The same measure for `CCN(CCC#N)Cc1coc(-c2ccc(C(F)(F)F)cc2)n1`: -3%; for `O/N=C(/c1ccc(Oc2cc(Cl)ccc2Cl)nc1)N1CCSCC1`: -11%; for `COc1cccc(OC)c1CNCc1coc(-c2ccc(C(C)(C)C)cc2)n1`: 100%. Turning to `COc1cc(CN(C)Cc2coc(-c3ccccc3C)n2)cc(OC)c1OC`, the “% inhibition” value was determined as -15%. For the compound `CC(C)c1ccc(Oc2ncccc2/C(=N/O)NCc2ccncc2)cc1`, the “% inhibition” value is given as 1%.

On to `CCOc1ccccc1-c1nc(CN(C)C(C)c2ccccc2)co1` (configuration not stated), for which the “% inhibition” value is 8% and 1%. As to `COc1cc(C)ccc1Oc1nc(C)ccc1/C(=N/O)NC1CCCC1`, the “% inhibition” value is reported as -8%. For the compound `CCC(CC)NCc1coc(-c2ccccc2Cl)n1`, the “% inhibition” value is -8%. The same measure for `COc1ccc(Oc2ncccc2/C(=N/O)NCC2CCCCC2)cc1`: 93%; for `Cc1ccc(/C(=N/O)N2CCCc3ccccc32)c(Oc2ccc3ccccc3c2)n1`: 15%. With `CCC(C)(C)N/C(=N\O)c1ccc(Oc2cccc3ccccc23)nc1`, the “% inhibition” value was 95%. As for `COc1ccc(Oc2ncccc2/C(=N/O)NCc2ccccc2)cc1`, the figure is 86%; as for `CCN(/C(=N\O)c1ccnc(Oc2ccc(Cl)cc2)c1)C(C)C`, 74%. With `CCOC(=O)C1CCCN(Cc2coc(-c3ccc(Br)cc3)n2)C1` (configuration not stated), the “% inhibition” value was found to be 0%.

As to `CCc1ccc(Oc2ccc(/C(N)=N/O)cn2)cc1`, the “% inhibition” value was determined as 20%.
